Measured values: PubChem BioAssay AID1159580 (chemical genetic matrix, 2015)
Where “and” joins values, the source holds several entries; their conditions need not be identical. Equal values may be shown once. In all, about 5,500 compounds went through this assay and about 2,000 (36%) were called active. Another 18% or so got no clear call; they are omitted. Cut-off read from the data, not from the text of the source: active = normalized growth mostly below about 0.91 (no sharp cut-off); inconclusive = no clear call, values can overlap the other calls; inactive = mostly above about 0.92. Some of the results follow.

Assay: chemical genetic growth profiling, strain panel (AID 1159580);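 note: tested at 20 µM; growth read once vehicle control cultures reached saturation at 30 °C; 1 = growth at the plate median or of vehicle wells; lower values mean less growth of the strain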
Conditions: S. cerevisiae deletion strains, growth OD

Measured: normalized growth

Cc1ccc(N(CC2=NCCN2)c2cccc(O)c2)cc1
active: locus YJR043C, strain POL32, hits give low values 0.85
inactive: locus YAL013W, strain DEP1, hits give low values 0.994 and 0.986 | locus YAL021C, strain ccr4, hits give low values 1.01 | locus YAL026C, strain drs2, hits give low values 1.02 | locus YAL030W, strain snc1, hits give low values 1.02 | locus YAL040C, strain CLN3, hits give low values 1.01 | locus YBL061C, strain skt5, hits give low values 0.998 | locus YBR009C, strain hhf1, hits give low values 1.02 | locus YBR021W, strain FUR4, hits give low values 0.991 | locus YBR023C, strain chs3, hits give low values 1.02 | locus YBR171W, strain sec66, hits give low values 1.01 | locus YBR229C, strain ROT2, hits give low values 1 | locus YBR231C, strain swc5, hits give low values 1.01 | locus YBR279W, strain paf1, hits give low values 1.01 | locus YCL011C, strain gbp2, hits give low values 1.02 | locus YCL016C, strain dcc1, hits give low values 0.998 | locus YCL029C, strain bik1, hits give low values 1.01 | locus YCL061C, strain MRC1 (second series), hits give low values 0.992 | locus YCL069W, strain vba3, hits give low values 1.02 | locus YCR088W, strain abp1, hits give low values 1.01 | locus YDL005C, strain med2, hits give low values 1.02 | locus YDL035C, strain GPR1, hits give low values 0.985 | locus YDL040C, strain nat1, hits give low values 1.01 | locus YDL074C, strain BRE1, hits give low values 0.908 | locus YDL101C, strain DUN1, hits give low values 0.983 | locus YDL134C, strain PPH21, hits give low values 0.994 | locus YDL185W, strain tfp1, hits give low values 1.02 | locus YDL192W, strain arf1, hits give low values 1.01 | locus YDR001C, strain nth1, hits give low values 1.01 | locus YDR069C, strain doa4, hits give low values 0.998 | locus YDR101C, strain arx1, hits give low values 0.985 | locus YDR137W, strain rgp1, hits give low values 1.02 | locus YDR150W, strain NUM1, hits give low values 1.01 | locus YDR159W, strain sac3, hits give low values 1 | locus YDR162C, strain NBP2, hits give low values 0.976 | locus YDR195W, strain ref2 1.02 | locus YDR297W, strain sur2, hits give low values 1.02 | locus YDR318W, strain mcm21, hits give low values 0.991 | locus YDR334W, strain swr1, hits give low values 1.04 | locus YDR335W, strain msn5, hits give low values 1.03 | locus YDR363W, strain ESC2, hits give low values 1.06 | locus YDR388W, hits give low values 1.01 | locus YDR392W, strain spt3, hits give low values 0.95 | locus YDR502C, strain sam2, hits give low values 0.977 | locus YEL003W, strain gim4, hits give low values 1.03 | locus YEL037C, strain rad23, hits give low values 1.03 | locus YEL061C, strain CIN8 (second series), hits give low values 1.02 | locus YEL061C, strain CIN8, hits give low values 1.04 | locus YER002W, strain NOP16, hits give low values 1.01 | locus YER015W, strain faa2, hits give low values 1.02 | locus YER016W, strain bim1, hits give low values 1.02 | locus YER110C, hits give low values 1.03 | locus YER111C, strain swi4, hits give low values 1.02 | locus YER155C, strain BEM2 (second series), hits give low values 0.929 | locus YER155C, strain BEM2, hits give low values 1.01 | locus YER167W, strain BCK2, hits give low values 0.972 | locus YFR010W, strain ubp6, hits give low values 1.02 | locus YGL078C, strain dbp3, hits give low values 0.995 | locus YGL086W, strain mad1, hits give low values 1.02 | locus YGL167C, strain pmr1, hits give low values 1.02 | locus YGL173C, strain kem1, hits give low values 1.01 | locus YGL227W, strain vid30, hits give low values 1.03 | locus YGL240W, strain doc1, hits give low values 0.972 | locus YGL248W, strain PDE1, hits give low values 0.997 | locus YGL253W, strain hxk2, hits give low values 1.02 | locus YGR078C, strain PAC10, hits give low values 0.972 and 1.01 | locus YGR135W, strain pre9, hits give low values 0.976 | locus YGR229C, strain SMI1, hits give low values 0.912 and 0.979 | locus YGR252W, strain gcn5, hits give low values 0.926 | locus YHR013C, strain ard1, hits give low values 1 | locus YHR027C, strain rpn1, hits give low values 1.01 | locus YHR030C, strain SLT2, hits give low values 1.01 and 1.04 | locus YHR079C, strain IRE1 (second series), hits give low values 0.99 | locus YHR079C, strain IRE1, hits give low values 1.05 | locus YHR094C, strain hxt1, hits give low values 1 | locus YHR129C, strain ARP1, hits give low values 0.984 | locus YHR142W, strain chs7, hits give low values 1.02 | locus YHR200W, strain rpn10, hits give low values 1 | locus YIL066C, strain RNR3, hits give low values 1.01 | locus YIL073C, strain SPO22, hits give low values 1.1 | locus YIL125W, strain kgd1, hits give low values 0.993 | locus YIR030C, strain dcg1, hits give low values 1.01 | locus YJL092W, strain hpr5, hits give low values 1.02 | locus YJL095W, strain BCK1 (second series), hits give low values 1.01 | locus YJL095W, strain BCK1, hits give low values 0.905 and 1.04 | locus YJL115W, strain asf1, hits give low values 1.03 | locus YJL129C, strain trk1, hits give low values 1.02 | locus YJL134W, strain LCB3, hits give low values 1.01 | locus YJL154C, strain vps35, hits give low values 1.03 | locus YJL164C, strain tpk1, hits give low values 1 | locus YJL166W, strain qcr8, hits give low values 0.993 | locus YJL168C, strain set2, hits give low values 1.01 | locus YJL187C, strain SWE1 (second series), hits give low values 0.993 | locus YJL187C, strain SWE1, hits give low values 1.01 | locus YJR066W, strain TOR1, hits give low values 0.978
